PubChem BioAssay (NCI)
About 83,000 compounds went through this panel and 20% of them were active in at least one assay; those are over-represented in the sample as a whole.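 Plates (96-well) were seeded with cells, treated with compound at one concentration, and incubated for 48 hours before percent growth was determined.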 Calls of active or inactive are those of the source. Rule for the calls: active = growth percent below 10; inactive = the rest.

How the values were obtained:
Experiment in all cases: NCI-60 one-dose screen, 48 h (100 = growth as untreated, 0 = no growth, -100 = all killed)
Conditions in all cases: 10 µM unless noted
T-47D breast = tested on: T-47D breast
BT-549 breast = tested on: BT-549 breast
MDA-MB-435 melanoma = tested on: MDA-MB-435 melanoma
SW-620 colon = tested on: SW-620 colon
MCF7 breast = tested on: MCF7 breast
HCC-2998 colon = tested on: HCC-2998 colon
KM12 colon = tested on: KM12 colon
HCT-116 colon = tested on: HCT-116 colon

Measured: growth

Cn1cc(-c2nc(-c3cn(C)c4ncccc34)cs2)c2cc(F)ccc21
inactive: T-47D breast 48.1% | BT-549 breast 49% | SW-620 colon 26.9% | MCF7 breast 20% | HCC-2998 colon 53% | KM12 colon 22.2%
active: MDA-MB-435 melanoma -15.1%

COc1ccc(/C=C(\C#N)c2cc3ccccc3n2C(C)=O)cc1
active: MDA-MB-435 melanoma 9.69%
inactive: T-47D breast 78.5% | BT-549 breast 82.6% | MCF7 breast 53.7% | HCT-116 colon 81.1% | HCC-2998 colon 81.2% | KM12 colon 57.1%

CN(C)CCCCC(C(=O)CBr)(c1ccccc1)c1ccccc1
inactive: BT-549 breast 24.3% | MDA-MB-435 melanoma 36.3% | HCC-2998 colon 71.7% | KM12 colon 68.8%
active: T-47D breast -54.2% | SW-620 colon -49.7% | MCF7 breast 3.55%

C[C@H]1[C@H]2C3=CC[C@@H]4[C@@]5(C)C/C(=C/c6ccco6)C(=O)C(C)(C)[C@@H]5CC[C@@]4(C)[C@]3(C)CC[C@@]2(C(=O)N2CCOCC2)CC[C@@H]1C
inactive: T-47D breast 32% | BT-549 breast 75.8% | MDA-MB-435 melanoma 97.1% | MCF7 breast 39.4% | HCT-116 colon 26.9% | HCC-2998 colon 90.5% | KM12 colon 54.2%

COc1ccc(-c2cc(/C=C/C(=O)c3ccc(N)cc3)[nH]n2)cc1
inactive: T-47D breast 21% | MDA-MB-435 melanoma 14.7% | MCF7 breast 18.4% | HCC-2998 colon 35.4%
active: BT-549 breast 9.81% | SW-620 colon -38.1% | KM12 colon 3.29%

CCCCCC1CCCCN1C(=O)OCC (centres undefined)
inactive: T-47D breast 92.4% | BT-549 breast 98.1% | MDA-MB-435 melanoma 115% | SW-620 colon 105% | MCF7 breast 99.3% | HCC-2998 colon 94.4% | KM12 colon 110%

C/C(=N/NC(N)=S)C(=O)O
inactive: T-47D breast 28.6% | BT-549 breast 102% | MDA-MB-435 melanoma 85.8% | MCF7 breast 26.2% | HCT-116 colon 10.6% | HCC-2998 colon 94.3% | KM12 colon 109%

Cn1cc(-c2csc(-c3cn(CCCN4CCCCC4)c4ccccc34)n2)c2cccnc21
inactive: T-47D breast 92.5% | BT-549 breast 72.7% | HCC-2998 colon 99%
active: MDA-MB-435 melanoma -87.7% | SW-620 colon -65.3% | MCF7 breast -77.2% | KM12 colon -62.8%

O=C1CN(c2ccccc2)C(=O)C1C(=O)Nc1ccc(Cl)c(Cl)c1 (centres undefined)
active: MDA-MB-435 melanoma 7.79% [100 µM] | HCT-116 colon -19.4% [100 µM] | HCC-2998 colon 2.18% [100 µM]
inactive: T-47D breast 12.7% [100 µM] | BT-549 breast 23.4% [100 µM] | MCF7 breast 15.7% [100 µM] | KM12 colon 17.2% [100 µM]

Fc1ccc(Nc2ccc3c(OCCCN4CCOCC4)cccc3n2)cc1F
inactive: T-47D breast 78% | BT-549 breast 86.1% | MDA-MB-435 melanoma 78.7% | SW-620 colon 47.6% | MCF7 breast 61.3% | HCC-2998 colon 66.3% | KM12 colon 16.1%

Clc1ccc(Cn2cc(-c3nc4ccc(Br)nc4n3Cc3ccc(Cl)cc3)c3cccnc32)cc1
inactive: T-47D breast 34.7% | BT-549 breast 82.4% | MDA-MB-435 melanoma 105% | SW-620 colon 103% | MCF7 breast 57.7% | HCC-2998 colon 96.7% | KM12 colon 95.9%

COc1ccc(C(=O)c2ccc(C)cc2)c(OC)c1OC
inactive: T-47D breast 90% | BT-549 breast 86.7% | SW-620 colon 33.6% | MCF7 breast 72.2% | HCC-2998 colon 75.9% | KM12 colon 47.2%
active: MDA-MB-435 melanoma -25.2%

COc1cccc(-c2nn(-c3ccccc3)cc2-c2ccnc(NCCNS(=O)(=O)c3ccc(Cl)cc3)c2)c1
active: T-47D breast 3.58%
inactive: BT-549 breast 41.9% | MDA-MB-435 melanoma 21.8% | SW-620 colon 48.1% | MCF7 breast 11% | HCC-2998 colon 19.5% | KM12 colon 28.5%

CCCCCCCCNc1cccc2c1C(=O)c1ccccc1C2=O
inactive: T-47D breast 94.5% | BT-549 breast 101% | MDA-MB-435 melanoma 105% | SW-620 colon 93.5% | MCF7 breast 102% | HCC-2998 colon 107% | KM12 colon 103%

COc1cc(-c2cc(-c3nc4cc(Cl)c(Cl)cc4[nH]3)[nH]n2)cc(OC)c1OC
active: T-47D breast -10.8%
inactive: BT-549 breast 35.3% | MDA-MB-435 melanoma 66.1% | MCF7 breast 47.6% | HCT-116 colon 52.6% | HCC-2998 colon 92.3% | KM12 colon 51.5%

CCc1ccccc1NC(=O)c1sc2nc3c(cc2c1N)CCCC3
active: MDA-MB-435 melanoma 1.18%
inactive: T-47D breast 34.6% | BT-549 breast 48.4% | SW-620 colon 26.7% | MCF7 breast 19.8% | HCC-2998 colon 78.9% | KM12 colon 27.9%

O=C1C=Cc2ncccc2C1=O
inactive: T-47D breast 66.6% | BT-549 breast 95.5% | MDA-MB-435 melanoma 58.2% | MCF7 breast 12.5% | HCT-116 colon 27.1% | HCC-2998 colon 110% | KM12 colon 104%

CC[C@]12C=CCN3CC[C@@]4(c5cc([C@H]6CCC(=O)N6)c(OC)cc5N(C)[C@H]4[C@@](O)(C(=O)OC)[C@@H]1OC(C)=O)[C@@H]32
inactive: T-47D breast 96.3% [2.5 µM] | BT-549 breast 113% [2.5 µM] | MDA-MB-435 melanoma 107% [2.5 µM] | SW-620 colon 108% [2.5 µM] | MCF7 breast 93.2% [2.5 µM] | HCC-2998 colon 110% [2.5 µM] | KM12 colon 111% [2.5 µM]

OCC(CO)(CCl)CCl
inactive: T-47D breast 94.2% | BT-549 breast 95.6% | MDA-MB-435 melanoma 105% | MCF7 breast 94.2% | HCT-116 colon 78.6% | HCC-2998 colon 101% | KM12 colon 99.9%

Cc1cc(Cl)nc(N(CCCNc2ccnc3cc(Cl)ccc23)Cc2ccco2)n1
inactive: MDA-MB-435 melanoma 22.8% | SW-620 colon 20% | MCF7 breast 12.2% | HCC-2998 colon 22% | KM12 colon 22.4%
active: T-47D breast 3.69% | BT-549 breast 8.06%

O=C1c2ccccc2C(=Cc2ccccc2)c2ccccc21
inactive: T-47D breast 29.4% | SW-620 colon 12.6%
active: BT-549 breast -3.95% | MDA-MB-435 melanoma -56.4% | HCT-116 colon 5.11% | HCC-2998 colon -45.7% | KM12 colon -26.6%

O=C1/C(=C\C(Cl)=C/c2ccc([N+](=O)[O-])cc2)SC(=S)N1CCc1ccc(O)cc1
active: T-47D breast -36.4% | BT-549 breast -51.8% | MDA-MB-435 melanoma -1.96% | MCF7 breast -73.4% | HCT-116 colon -77.2% | HCC-2998 colon -92.3% | KM12 colon -50.5%

CCCCCCCN(CCCCCCC)C(=N)c1ccnc2ccccc12
inactive: BT-549 breast 56%
active: T-47D breast -39.9% | MDA-MB-435 melanoma -88.5% | SW-620 colon -75.9% | MCF7 breast -62.2% | HCC-2998 colon -87% | KM12 colon -16.8%

CC(C)(C)n1cc(-c2ccnc(NCCCNS(=O)(=O)c3ccc(Cl)cc3)c2)c(-c2cccc(F)c2)n1
inactive: T-47D breast 46.5% | BT-549 breast 74.7% | MDA-MB-435 melanoma 85.6% | SW-620 colon 70.2% | MCF7 breast 60.5% | HCC-2998 colon 63.4% | KM12 colon 60.5%

Cc1ccncc1C(=O)O
inactive: T-47D breast 107% | BT-549 breast 99.8% | MDA-MB-435 melanoma 101% | SW-620 colon 97.3% | MCF7 breast 101% | HCC-2998 colon 116% | KM12 colon 98.6%

COc1cc(/C=N/Nc2ncnc3c2c(C)nn3-c2ccc(F)cc2)ccc1O
inactive: T-47D breast 79.8% | BT-549 breast 90.4% | MDA-MB-435 melanoma 95.4% | MCF7 breast 85.3% | HCT-116 colon 105% | HCC-2998 colon 99.7% | KM12 colon 71.9%

CN(C)c1ccc(N=C2C=CC(=O)C=C2)cc1
inactive: T-47D breast 60.6% | BT-549 breast 31.3% | MDA-MB-435 melanoma 74.5% | MCF7 breast 72.3% | HCT-116 colon 74.3% | HCC-2998 colon 94.3% | KM12 colon 97.1%

Cn1cc(-c2nc(-c3cn(C)c4ncccc34)cs2)c2ccccc21
inactive: T-47D breast 42% | BT-549 breast 48.3% | MCF7 breast 15.9% | HCT-116 colon 14.6% | HCC-2998 colon 67.4% | KM12 colon 22.5%
active: MDA-MB-435 melanoma -18.6%

COc1cc(/C=C/c2cc(/C=C/c3ccc(O)c(OC)c3)n(-c3ccc(Cl)cc3)c(=O)n2)ccc1O
inactive: T-47D breast 86% | BT-549 breast 66.9% | MDA-MB-435 melanoma 74.9% | MCF7 breast 47.6% | HCT-116 colon 50.6% | HCC-2998 colon 104% | KM12 colon 77%

CN(C)c1ccc(N)c2ccccc12
inactive: T-47D breast 80.2% | BT-549 breast 80.4% | HCC-2998 colon 50.2% | KM12 colon 62.7%
active: MDA-MB-435 melanoma -91.3% | MCF7 breast -70.1% | HCT-116 colon 6.65%

Cc1cc2nc3c4cc(O)ccc4n(CCN(C)C)c3nc2cc1C
active: T-47D breast 4.84% | SW-620 colon 3.53% | MCF7 breast -10.1% | HCT-116 colon -0.74% | HCC-2998 colon -22.5%
inactive: BT-549 breast 15.8% | KM12 colon 10.2%

COc1ccc(NC(=O)c2ccc3c(c2)nc(-c2cc4ccccc4[nH]c2=O)n3-c2cc(C(C)(C)C)[nH]n2)cc1
inactive: T-47D breast 78.9% | BT-549 breast 84.5% | MDA-MB-435 melanoma 92.5% | MCF7 breast 81.3% | HCT-116 colon 86% | HCC-2998 colon 105% | KM12 colon 90.5%

CCC(=O)c1c(C)[nH]c(C)c1C
inactive: T-47D breast 104% | BT-549 breast 94% | MDA-MB-435 melanoma 95.1% | MCF7 breast 61.1% | HCC-2998 colon 114% | KM12 colon 102%

O=S(=O)(NCCNc1cc(-c2cn(-c3ccccc3)nc2-c2cccc(O)c2)ccn1)c1ccc(C(F)(F)F)cc1
active: HCC-2998 colon 8.21%
inactive: T-47D breast 18.3% | BT-549 breast 65.2% | MDA-MB-435 melanoma 42.4% | MCF7 breast 25.9% | HCT-116 colon 28.4% | KM12 colon 46.5%

COc1ccc2c(c1)C/C(=C\c1cc(-c3cc(OC)c(OC)c(OC)c3)n[nH]1)C2=O
inactive: T-47D breast 73.4% | BT-549 breast 85.2% | MDA-MB-435 melanoma 91.5% | MCF7 breast 56.3% | HCT-116 colon 81.9% | HCC-2998 colon 102% | KM12 colon 85%
